The values that follow come from PubChem BioAssay (EPA / NIEHS).

Molecules are shown by their SMILES. Results filed as inconclusive are left out. Activity calls are given as the source filed them. How the source made its calls: active means hit-call score of the fitted dose curve at least 0.9, where 1 is the maximum; inconclusive means response in the unintended direction; inactive means score below 0.9.

This test relates to turtle Thyroid Hormone Receptor, alpha (TRa), gene 101949057. Kind of test: ATG_trTRa_XSP2: Attagene TRANS-FACTORIAL Multi-Species (XSP1) HepG2 Assay for turtle Thyroid Hormone Receptor, alpha (TRa) (AID 2283834).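 Further: hits raise reporter mRNA over the DMSO baseline so AC50 marks activators.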 The protocol:
ATG_XSP2_multi-species_TRANS is a cell-based, multiplexed assay created by modifying the existing Attagene TRANS-FACTORIAL system to include a panel of nuclear receptors from some or all the following species: human (Homo sapiens), mouse (Mus musculus), frog (Xenopus laevis), zebrafish (Danio rerio), chicken (Gallus gallus), and turtle (Chrysemys picta). The ECOTOX-FACTORIAL format uses HepG2, a human liver cell line, with measurements taken at 24 hours after chemical dosing in a 24-well plate. Xsp2 included 3 nM 6-alpha-fluorotestosterone and 1.5 nM norgestrel to stimulate the androgen receptor.ATG_trTRa_XSP2 is one of 29 assay components measured or calculated from the ATG_XSP2_multi-species_TRANS assay. It is designed to make measurements of mRNA induction, a form of inducible reporter, as detected with fluorescence intensity signals by Reverse transcription polymerase chain reaction (RT-PCR) and Capillary electrophoresis technology.The assay endpoint ATG_trTRa_XSP2 was analyzed in the positive analysis fitting direction relative to DMSO as the negative control and baseline of activity. Using a type of inducible reporter, measures of mRNA for gain-of-signal activity can be used to understand the reporter gene at the transcription factor-level as they relate to the gene TR. Furthermore, this assay endpoint can be referred to as a primary readout, because this assay has produced multiple assay endpoints where this one serves a reporter gene function. To generalize the intended target to other relatable targets, this assay endpoint is annotated to the nuclear receptor intended target family, where the subfamily is non-steroidal.
Human liver HepG2 cells are transiently transfected with multiple reporter transcription units (MRTUs) in 6-well plates using FuGene 6 reagent (Roche; 3 ml FuGene/1 mg DNA). The MRTU constructs are regulated by a cis-regulating element (promoter). […] A major difference between the CIS and TRANS system is that in CIS activities of endogenous TFs are measured, whereas the TRANS assay evaluates changes in activities of exogenous, chimeric NR-Gal4 proteins. […] At the end of 24 hour incubation, total RNA was isolated using TriZol reagent (Invitrogen). The isolated RNA is then reverse-transcribed using oligo(dT) primer and Mo-MLV reverse transcriptase (Invitrogen) with DNAse I (Ambion) treatment for 30 min. The one-tenth of the produced cDNA was amplified by PCR using Taq DNA polymerase (Invitrogen) and two reporter sequence-specific primers. The PCR products were fluorescently labeled by primer extension with 6-arboxyfluorescein (6-FAM) 5'-labeled reporter sequence-specific primer (2 min at 95 C, 20 s at 68 C and 10 min at 72 C) and these products were digested with 5U of HpaI (New England Biolabs) for 2h at 37 C. The fragments were purified using Qiaquick PCR columns (Qiagen), analyzed on an ABI 3130xL genetic analyzer (Applied Biosystems) with peak positions identified by using a set of X-rhodamine (ROX)-labeled MapMarker1000 molecular weight standards (BioVentures). The raw capillary electrophoresis data was processed using Attagraph software (Attagene).
For `C[C@]12CCC(=O)C=C1CC[C@@H]1[C@@H]2CC[C@@]2(C)[C@H]1CC[C@]2(C)O`, the molecule was classed as inactive.

On to `ClC(Cl)=C(c1ccc(Cl)cc1)c1ccc(Cl)cc1`, for which the molecule was classed as inactive.

Take `c1cc2ccc3cccc4ccc(c1)c2c34`: the result was inactive.

Regarding `CC(c1ccc(O)cc1)(c1ccc(O)cc1)c1ccc(O)cc1`, the molecule was called inactive.

`CCOC(=O)C(O)(c1ccc(Cl)cc1)c1ccc(Cl)cc1`: the call was inactive.

In the case of `C[C@]12CCC(=O)C=C1CC[C@@H]1[C@@H]2CC[C@]2(C)C(=O)CC[C@@H]12`, the call was inactive.

For the molecule `CCC(=O)O[C@H]1CC[C@H]2[C@@H]3CCC4=CC(=O)CC[C@]4(C)[C@H]3CC[C@]12C`, the result was inactive.

As to `Cc1cc(-c2ccc(N)c(C)c2)ccc1N`, the molecule was called inactive.

In the case of `Oc1ccc(C(c2ccc(O)cc2)(C(F)(F)F)C(F)(F)F)cc1`, the call was inactive.

Turning to `CC(C)(O)C(=O)Nc1ccc([N+](=O)[O-])c(C(F)(F)F)c1`, the call was inactive.

As to `CC(C)(c1ccccc1)c1ccc(O)cc1`, the molecule was called inactive.
